Measured values as given in PubChem BioAssay AID489018 (Southern Research Specialized Biocontainment Screening …, 2010).
In all, about 2,300 compounds went through this assay and about 350 (15%) were called active. No rule for the calls is given here. Only a sample is shown. Measured potencies and affinities stand elsewhere.

Assay: HepG2 cell cytotoxicity, dose response, cytotoxicity control for non-replicating M. tuberculosis project (AID 489018);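 also: HepG2 human liver cells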
Conditions: series mostly up to 20 µM
For COc1ccc(N2C(=O)C(F)(F)C2c2cccc(F)c2)cc1 (centres undefined), the outcome was “inactive”.
In the case of Cc1ccc(-c2nnc(NC(=O)c3ccco3)o2)c(C)c1, the outcome is reported as “inactive”.
With Cc1ccc(S(=O)(=O)/N=C(\CCl)N2CCOCC2)cc1 the outcome was “inactive”.
With O=C(N/N=C/c1cccc2cccnc12)[C@H]1C[C@@H]1c1ccccc1 the outcome was “inactive”.
For CC(C)c1ccc(/C=N/NC(=O)c2ccccn2)cc1, the outcome was “inactive”.
In the case of O=C(CCc1c[nH]c2ccccc12)Nc1ncccc1O, the outcome is reported as “inactive”.
In the case of O=C(Nc1ccc(Br)cc1)c1cc([N+](=O)[O-])cc([N+](=O)[O-])c1, the outcome is reported as “inactive”.
For Nc1ccccc1C#CC(=O)c1ccccc1, the outcome was “inactive”.
In the case of COC(=O)COc1ccc(-c2ccccc2)cc1C=O, the outcome is reported as “inactive”.
With CCOC(=O)c1ccsc1NC(=O)CCS(=O)(=O)c1ccccc1 the outcome was “inactive”.
For COc1ccc(-c2cc(C(F)(F)F)nc(S(C)(=O)=O)n2)cc1, the outcome was “inactive”.
In the case of COc1ccc(OCCOC(=O)CCS(=O)(=O)c2ccc(C)cc2)cc1, the outcome is reported as “inactive”.
For COc1ccc(C(=O)Cn2c(C)nc([N+](=O)[O-])c2Br)cc1, the outcome was “inactive”.
With O=C(COc1ccccc1)NC1CCCCC1 the outcome was “inactive”.
In the case of Cc1ccc2nc(/N=C(\N)NC(=O)NC3CCCCC3)nc(C)c2c1, the outcome is reported as “inactive”.
For Cn1cccc1/C=N\NC(=O)C1COc2ccccc2O1 (centres undefined), the outcome was “inactive”.
In the case of O=C(C/C=N\OCc1ccc([N+](=O)[O-])cc1)Nc1ccc(Cl)cc1, the outcome is reported as “inactive”.
With O=C(NCC(c1cccs1)N1CCOCC1)c1cc([N+](=O)[O-])cc([N+](=O)[O-])c1 (centres undefined) the outcome was “inactive”.
For OC(CNCCc1ccc(C(F)(F)F)cc1)COc1ccc2ccccc2c1 (centres undefined), the outcome was “inactive”.
With OC(CNCCc1ccc(C(F)(F)F)cc1)COc1cccc2ccccc12 (centres undefined) the outcome was “inactive”.
In the case of Cn1ccsc1=NC(=O)c1ccccc1F, the outcome is reported as “inactive”.
For CCc1ccc(C(=O)COC(=O)c2ccc(Cl)nc2)cc1, the outcome was “inactive”.
For Cc1cccc(NC(=O)COc2ccc(Br)cc2)n1, the outcome was “inactive”.
In the case of Cc1nc([N+](=O)[O-])c(Br)n1CC(=O)c1ccccc1, the outcome is reported as “inactive”.
For c1ccc(-c2nc3ccccn3c2NC2CCCC2)nc1, the outcome was “inactive”.
In the case of O=C(N/N=C/C=C/c1ccccc1)c1ccncc1, the outcome is reported as “inactive”.
For O=C(Nc1ccccn1)c1ccc(C(=O)c2ccccc2)cc1, the outcome was “inactive”.
In the case of CC(C)(C)NCc1cc(Br)ccc1OCc1cccs1, the outcome is reported as “inactive”.
For CC(C)CCCn1c(O)c(/C=C2/C=CC=N2)c(=O)[nH]c1=O, the outcome was “inactive”.
With CC1=C(C)/C(=N\OS(=O)(=O)c2ccccc2)C=CC1=O the outcome was “inactive”.
With CN(CC(=O)Nc1ccc(C#N)cc1)Cc1ccc(Cl)c(Cl)c1 the outcome was “inactive”.
With Nc1ccc2c(c1)oc1ccccc12 the outcome was “inactive”.
For Cc1ccccc1-c1cc2c(nn1)-c1ccccc1C2=O, the outcome was “inactive”.
With COc1cc(OC)cc(-c2nc3ccccc3c(=O)o2)c1 the outcome was “inactive”.
For O=C(COC(=O)c1ccccc1)NC12CC3CC(CC(C3)C1)C2, the outcome was “inactive”.
For O=C(CC(=O)c1ccccc1O)c1cccc(F)c1, the outcome was “inactive”.
For O=C(O)c1ccc(NS(=O)(=O)/C=C/c2ccccc2)cc1O, the outcome was “inactive”.
For CCn1c(NC(=O)C2CCCCC2)nc2ccccc21, the outcome was “inactive”.
With Cc1cc(NC(=O)COc2ccccc2)ccc1Cl the outcome was “inactive”.
For O=c1cc(C(F)(F)F)[nH]c2c(C(F)(F)F)cccc12, the outcome was “inactive”.
With CCc1nonc1NC(=O)COc1ccc(Cl)c(C)c1 the outcome was “inactive”.
For CCOC(=O)Nc1ccc2c(c1)N(C(=O)CCN1CCOCC1)c1ccccc1S2=O (centres undefined), the outcome was “inactive”.
For CCOC(=O)Nc1cccc(OCC(=O)Nc2ccccc2OC)c1, the outcome was “inactive”.
With O=C(Nc1nc2ccccc2[nH]1)c1cccc(Cl)c1 the outcome was “inactive”.
For O=C(Nc1nc2ccccc2[nH]1)c1ccc(F)cc1, the outcome was “inactive”.
In the case of CN1CCC(O)(c2ccc(Cl)cc2)C(C(=O)c2ccc(Cl)cc2)C1 (centres undefined), the outcome is reported as “inactive”.
For CC(C)c1ccc(OCC(=O)NCc2ccccc2)cc1, the outcome was “inactive”.
With O=C(COc1ccc(Cl)cc1)Nc1ccccc1Cl the outcome was “inactive”.
For Cc1ccc(C)c(-c2nnc(NC(=O)C3=COCCO3)o2)c1, the outcome was “inactive”.
In the case of O=C(NCCc1c[nH]c2ccccc12)c1cc2ccccc2oc1=O, the outcome is reported as “inactive”.
In the case of COc1ccccc1N1CCN(C(=O)c2ccc([N+](=O)[O-])s2)CC1, the outcome is reported as “inactive”.
With Fc1ccc(-c2nn(-c3ccccc3)cc2CNCc2ccccc2)cc1 the outcome was “inactive”.
In the case of Cc1ccc(-n2cc(CNCCn3nc(C)cc3C)c(-c3ccc(F)cc3)n2)cc1, the outcome is reported as “inactive”.
In the case of Cc1cc(Br)ccc1OCC(=O)NNC(=O)C(=O)Nc1ccccc1, the outcome is reported as “inactive”.
With O=C(CCN1C(=O)/C(=C/c2ccccc2Cl)SC1=S)N1CCCC1 the outcome was “inactive”.
In the case of COc1cccc(OCc2nnc(-c3cccs3)o2)c1, the outcome is reported as “inactive”.
For Cc1ccc(Oc2c(C(N)=O)cc([N+](=O)[O-])cc2[N+](=O)[O-])cc1, the outcome was “inactive”.
With Cc1csc(=Nc2cccnc2)n1CC1CCCCC1 the outcome was “inactive”.
With CCOC(=O)c1csc(COc2ccc(OC)cc2)n1 the outcome was “inactive”.
In the case of COc1ccc(O)c(C(=O)CC(=O)c2ccc(F)cc2)c1, the outcome is reported as “inactive”.
For Cc1ccc(NC(=O)C2=C(c3ccccc3)S(=O)(=O)CCS2(=O)=O)cc1, the outcome was “inactive”.
In the case of CCOC(=O)C1CCN(Cc2ccc(-c3ccccc3)cc2)CC1, the outcome is reported as “inactive”.
In the case of CCOC(=O)C1CCCN(Cc2ccc(OCc3ccccc3)cc2)C1 (centres undefined), the outcome is reported as “inactive”.
For Cc1ccc(C(=O)OCC(=O)N2CCCCCC2)c(O)c1, the outcome was “inactive”.
For CCCCC1CCC(C(=O)Nc2ccc(S(=O)(=O)Nc3nccs3)cc2)CC1 (centres undefined), the outcome was “inactive”.
With Cc1nn(C)cc1/C=N/NC(=O)c1sc2ccccc2c1Cl the outcome was “inactive”.
In the case of Cc1ccc(C(=O)N/N=C/c2cccc3ccccc23)cn1, the outcome is reported as “inactive”.
In the case of CC(C)c1nnc(NC(=O)c2cc3cc(Br)ccc3oc2=O)s1, the outcome is reported as “inactive”.
For O=C(OCc1ccc([N+](=O)[O-])cc1)c1ccc2ccccc2n1, the outcome was “inactive”.
For CN(C)CC/C=C1\c2cc(Cl)ccc2Sc2cc(F)c(F)cc21, the outcome was “inactive”.
In the case of O=C(CN1CCN(c2ccc([N+](=O)[O-])cc2)CC1)Nc1ccccn1, the outcome is reported as “inactive”.
In the case of C/C(=N\NC(=O)c1cc([N+](=O)[O-])cc([N+](=O)[O-])c1)c1ccco1, the outcome is reported as “inactive”.
For COc1ccc(CN=C(C#N)C2=C(O)c3ccccc3C2=O)cc1, the outcome was “inactive”.
With CCOC(=O)COn1c(-c2cccc(Cl)c2)nc2ccc([N+](=O)[O-])cc21 the outcome was “inactive”.
With O=c1c2c([N+](=O)[O-])cc([N+](=O)[O-])cc2sn1-c1ccc(Br)cc1 the outcome was “inactive”.
With N/C(=N\OC(=O)c1cccc(Br)c1)c1ccc([N+](=O)[O-])cc1 the outcome was “inactive”.
In the case of O=c1c2cc(Cl)ccc2nc(-c2ccc([N+](=O)[O-])cc2)n1O, the outcome is reported as “inactive”.
In the case of O=C(NCc1cccs1)c1cc(-c2ccc(O)cc2)on1, the outcome is reported as “inactive”.
With CC(C)(C)NC(=O)COC(=O)c1snc(C(=O)NC2CCCCC2)c1N the outcome was “inactive”.
With COc1ccc([N+](=O)[O-])c(S(=O)(=O)c2ccc(Cl)cc2)n1 the outcome was “inactive”.
In the case of CCS(=O)(=O)c1c([N+](=O)[O-])ncn1C, the outcome is reported as “inactive”.
For CCOC(=O)c1c(C)nc2cc(C)ccn12, the outcome was “inactive”.
For CCc1ccc(/C=N/NC(=O)c2ccccn2)cc1, the outcome was “inactive”.
With CCOc1ccc(C(=O)N/N=C(/C)C2C(=O)c3ccccc3C2=O)cc1 the outcome was “inactive”.
For COC(=O)c1ccc(COC(=O)c2ccccn2)cc1, the outcome was “inactive”.
With CCOc1ccc(C(=O)N/N=C/c2cccc3cccnc23)cc1 the outcome was “inactive”.
In the case of O=C1NC(=O)N(Cc2ccc(F)cc2)C(=O)/C1=C\c1ccc([N+](=O)[O-])s1, the outcome is reported as “inactive”.
For O=C(OCc1nnc(-c2ccccc2)o1)c1ccc(Br)o1, the outcome was “inactive”.
For Cc1ccccc1-n1c(C)cc(/C=N/NC(=O)c2ccncc2)c1C, the outcome was “inactive”.
For CC(C)Cn1c([N+](=O)[O-])nc2c1c(=O)[nH]c(=O)n2C, the outcome was “inactive”.
In the case of CN1CCC(O)(c2cccs2)C(C(=O)c2cccs2)C1 (centres undefined), the outcome is reported as “inactive”.
For COc1ccc(C(C#N)=C2C=CC(=NO)C=C2)cc1, the outcome was “inactive”.
In the case of CC/C(=C\C=C\[C@@H]1C=C[C@@H]2CCC[C@H]2[C@@H]1C(=O)c1ccc[nH]1)[C@@H]1O[C@@H]([C@@H](C)C(=O)O)CC[C@@H]1C, the outcome is reported as “inactive”.
In the case of CCOc1cc(-c2sc(Nc3cc(C)ccc3OC)n[n+]2-c2ccccc2)ccc1OC, the outcome is reported as “inactive”.
For O=C(COc1ccc(Br)cc1)Nc1ccc([N+](=O)[O-])cn1, the outcome was “inactive”.
In the case of CC(=O)Nc1ccc(NC(=O)c2cc([N+](=O)[O-])cc([N+](=O)[O-])c2)cc1, the outcome is reported as “inactive”.
For O=C1/C(=C/C=C/c2ccccc2)Oc2c1ccc(O)c2CN1CCN(CCO)CC1, the outcome was “inactive”.
For CC(Oc1ccc2ccccc2c1)C(=O)NNC(=S)NC(=O)c1ccco1 (centres undefined), the outcome was “inactive”.
With CCCOc1ccc(C(=O)NNC(=S)NC(=O)c2cccs2)cc1 the outcome was “inactive”.
With CCCOC(=O)c1ccc(NC(=O)c2ccc(Br)o2)cc1 the outcome was “inactive”.
In the case of Cc1cc(C)nc(-n2nc(C)cc2Nc2ccccc2)n1, the outcome is reported as “inactive”.
With CCCc1cc(=O)n2[nH]c(C)c(-c3ccccc3)c2n1 the outcome was “inactive”.
For Clc1cccc(-c2ccc(CNCc3ccccn3)o2)c1, the outcome was “inactive”.
In the case of COc1cc(N=c2ssnc2Cl)cc(OC)c1OC, the outcome is reported as “inactive”.
With CCN(CC)c1ccc(-c2sc(Nc3ccccc3)n[n+]2-c2ccc(F)cc2)cc1 the outcome was “inactive”.
For Cc1nn(-c2ccccc2)nc1C(=O)c1c(C)[nH]n(-c2ccccc2)c1=O, the outcome was “inactive”.
In the case of O=C(Nc1ncc(Cc2ccccc2Cl)s1)C1=NCCN1, the outcome is reported as “inactive”.
For O=C(NC1CCCCC1)c1nc2c(nnn2Cc2ccccc2Cl)c(=O)[nH]1, the outcome was “inactive”.
With CCOC(=O)N1CCC(N2CCCC(C(=O)c3ccc4cc(OC)ccc4c3)C2)CC1 (centres undefined) the outcome was “inactive”.
With CNC(C)C#Cc1ccc2oc3cc(C)c(C)cc3c(=O)c2c1 (centres undefined) the outcome was “inactive”.
With CCCCOC(=O)c1ccc(NC(=O)c2nn(C)cc2Br)cc1 the outcome was “inactive”.
In the case of O=S1(=O)N=C(N/N=C/C=C/c2ccccc2)c2ccccc21, the outcome is reported as “inactive”.
For Cc1ccc(/C=C2\SC(=S)N(C3CCS(=O)(=O)C3)C2=O)o1 (centres undefined), the outcome was “inactive”.
For CC(C)c1nnc(NC(=O)c2c(O)c3cccc4c3n(c2=O)CCC4)s1, the outcome was “inactive”.
